In PubChem BioAssay (NCI) one finds growth data, which are given here for 40 compounds.

Each structure is given as a SMILES string. Where “and” joins values, the source holds several entries; their conditions need not be identical. Identical values can stand only once. The panel holds about 83,000 compounds, 20% with a hit somewhere; the sample as a whole holds those more often.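 Method: cells in 96-well plates; compound added at one concentration; 48 h incubation; percent growth measured; values under 10 scored active.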 Calls of active or inactive are those of the source.

The subject of the experiment is MDA-MB-468 breast. Nature of the experiment: NCI-60 one-dose screen, 48 h (100 = growth as untreated, 0 = no growth, -100 = all killed). The following applies: 10 µM unless noted.
Regarding `C#CCNC(=O)c1cccc2c1cc(C)n2-c1nc2c(c(NCc3ccccc3)n1)CCCC2`, the growth was -50.9% (active).
As to `CCN(CC)c1ccc2c(c1)Oc1nc(N)c(C#N)c(N)c1C2Sc1ccc(SC)cc1` (stereo not given), the growth is -37.4% (active).
For the compound `Nc1ncnc2c1c(C(F)(F)F)cn2[C@@H]1O[C@H](CO)[C@@H](O)[C@H]1O`, the growth is -41.1% (active).
Then `O=Nc1c(O)ccc2ccccc12.O=Nc1c(O)ccc2ccccc12.O=Nc1c([O-])ccc2ccccc12.[Fe+3]`, with 106% (inactive); and `CC1=C(/C=C/C(C)=C/C=C/C(C)=C/CO)C(C)(C)CCC1`, with 103% (inactive).
Then `COc1ccc(-c2cc(-c3ccccc3)nc(SCCCC(=O)NO)n2)cc1OC`, with -2.2% (active).
Take `CCNCCCn1c2c(c3ccc(Cl)cc3c1=O)C(=O)c1cc(OC)cnc1-2`: the growth was 5.92% (active).
`COc1cccc2c1-c1ccccc1C2=O`: the growth was 39.3% (inactive).
Then `CCN(CC)C(=S)SSC(=S)N(CC)CC`, with 77.7% (inactive) and 111% (inactive); and `CCN(CC)Cc1c(-c2cccc(OC(F)(F)F)c2)[nH]c2ccc(N3CCCC3)cc2c1=O`, with 93.1% (inactive).
The figure for `CCc1nnc(CNc2ccc(Cl)cc2)o1` is 114% (inactive).
In the case of `CCCCCCCCCC[N+](C)(C)C`, the growth was -31.3% (active).
Take `O=C(O)c1ccc([N+](=O)[O-])cc1S(=O)(=O)O`: the growth was 98.6% (inactive).
Consider `O=c1c2c(O)cccc2oc2c3c(cc(O)c12)O[C@H]1OC=C[C@@H]31`, for which the growth was 30.2% (inactive).
In the case of `CC(=O)N1N=C(c2ccc(C)cc2)CC1c1cn(-c2ccccc2)nc1-c1cccc(Nc2ccnc3cc(Cl)ccc23)c1` (stereo not given), the growth was 9.76% (active).
Then `O=C1C2=C(C(=O)c3ccccc31)C(O)(S(=O)(=O)O)C(O)(S(=O)(=O)O)C1N=CC=CC21` (stereo not given), with 18.4% (inactive); and `CCn1c2c(c3ccccc31)SC1c3cccn3CCN1C2=S` (stereo not given), with -1.66% (active); and `O=C1/C=C/[C@@H](O)[C@@H]2C[C@@H](O)C[C@H]2/C=C/CCC[C@H](CCc2ccc(C(F)(F)F)cc2)O1`, with -20.3% (active).
On to `CN(C)c1ccc(/C=C(\C#N)c2cc3ccccc3n2C)cc1`, for which the growth is 31.8% (inactive).
The figure for `CSC1=C(N)C(=O)c2[nH]cc(CO)c2C1=N` is -73.5% (active); for `COc1cccc(-c2nn(-c3ccccc3)cc2-c2ccnc(N3CCOCC3)c2)c1` it is 69.2% (inactive).
Then `N#CC1=C(N)Oc2c(cnn2-c2ccc([N+](=O)[O-])cc2[N+](=O)[O-])C1c1ccccc1` (stereo not given), with 87.7% (inactive).
For the compound `Nc1ccc2c(c1)c(N)nn2C(=O)Nc1ccc(Cc2ccccc2)cc1`, the growth was 98.4% (inactive).
Take `CN1COc2ccc3ccccc3c2C1`: the growth is 111% (inactive).
For the compound `COC(=O)CNC(=O)[C@@H](OC)[C@@H]1Cc2cc3cc(OC4CC(OC5CC(O)C(O)C(C)O5)C(O)C(C)O4)c(C)c(O)c3c(O)c2C(=O)[C@H]1OC1CC(OC2CC(OC3CC(C)(O)C(O)C(C)O3)C(O)C(C)O2)C(O)C(C)O1` (stereo not given in full), the growth was -22.3% (active).
The figure for `CC(=O)Nc1ccc(Sc2ccc([N+](=O)[O-])o2)cc1` is 4.76% (active); for `CC1(C)CC[C@]2(C(=O)O)CC[C@]3(C)C(=CCC4[C@@]5(C)C[C@@H](O)[C@@H]6OC(c7cccc([N+](=O)[O-])c7)OC[C@@]6(C)C5CC[C@]43C)C2C1` (stereo not given in full) it is 76% (inactive); for `Cn1ncc2c(Sc3ccc(Cl)cc3)ncnc21` it is 92.2% (inactive).
As to `CC1Cc2cc(F)ccc2-n2cccc21` (stereo not given), the growth is 136% (inactive).
Take `CCCCNCC(O)c1cc2c(Cl)cc(Cl)cc2c2cc(C(F)(F)F)ccc12` (stereo not given): the growth was -86.2% (active).
Turning to `C[C@]12CC[C@@H]3c4ccc(O)cc4CC[C@H]3[C@@H]1CC[C@@H]2NS(=O)(=O)c1cccc(Br)c1`, the growth was 53.8% (inactive).
Take `CC(=O)NCC(=O)N1[C@@H]2CC[C@H]1c1ccc(Nc3ncc(C(F)(F)F)c(NC4CCC4)n3)cc12`: the growth is 72% [2.5 µM] (inactive).
Then `c1cnc2[nH]cc(-c3nc(-c4ccsc4)cs3)c2c1`, with 74.6% (inactive).
`CC12CCC3C(CCC4CC(=O)/C(=C\O)CC43C)C1CCC(=O)O2` (stereo not given): the growth is 108% (inactive).
Regarding `COc1ccc(Nc2ncccc2NC(=O)c2cn(Cc3cccc(Oc4ccccc4)c3)nn2)cc1OC`, the growth was 55.6% (inactive).
Then `O=Nc1c(-c2c(O)[nH]c3cc(Br)ccc23)[nH]c2ccccc12`, with -34.2% (active).
For the compound `Cc1ccc(/C=C/c2c(C(=O)/C=C/c3ccccc3)c(C)nc3ccccc23)cc1`, the growth is 38.1% (inactive).
Consider `CC(C)(C)c1cc(C[P+](c2ccc(Cl)cc2)(c2ccc(Cl)cc2)c2ccc(Cl)cc2)cc(C(C)(C)C)c1O`, for which the growth is 6.75% (active).
Regarding `CS(=O)(=O)O[C@@H]1C(=O)N(c2cc3c4ccccc4ccc3c3ccccc23)[C@H]1c1ccc(F)cn1`, the growth was 30.4% (inactive).
`C=C1CC[C@@H]2[C@](C)(COC(C)=O)[C@H](OC(C)=O)CC[C@@]2(C)[C@@H]1CC(NCc1ccccc1)C1=CCOC1=O` (stereo not given in full): the growth is 22.9% (inactive).
